# Data as given in article PMC7862700, “An all-to-all approach to the identification of sequence-specific readers for epigenetic DNA modifications on cytosine”.
# What was measured:
# Assay in all cases: DAPPL (digital affinity profiling via proximity ligation, sequencing); 10 mM Tris-HCl pH 7.5, 50 mM NaCl, 1 mM DTT, 4% glycerol, room temperature, 30 min; GST-TFs on glutathione beads, 16-mer random dsDNA library, 0.1% formaldehyde crosslink after washing; high values mean tight binding
# [1] = target: T1, FLI1 (Homo sapiens, UniProt Q01543 1-452); details: protein: recombinant; tags: N-terminal GST; dsDNA, one strand shown
# T1 sequence: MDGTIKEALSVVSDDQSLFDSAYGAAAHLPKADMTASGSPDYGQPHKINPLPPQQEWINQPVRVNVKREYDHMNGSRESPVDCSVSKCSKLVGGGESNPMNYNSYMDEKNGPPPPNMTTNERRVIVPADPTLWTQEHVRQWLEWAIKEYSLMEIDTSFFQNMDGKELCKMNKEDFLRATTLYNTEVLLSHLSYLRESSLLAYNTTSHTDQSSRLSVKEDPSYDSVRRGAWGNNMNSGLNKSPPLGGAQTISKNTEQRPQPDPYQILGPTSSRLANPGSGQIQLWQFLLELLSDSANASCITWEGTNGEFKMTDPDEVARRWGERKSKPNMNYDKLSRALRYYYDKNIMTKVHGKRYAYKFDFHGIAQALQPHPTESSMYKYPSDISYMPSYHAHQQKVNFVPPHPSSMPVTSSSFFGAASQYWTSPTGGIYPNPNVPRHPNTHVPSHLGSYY
# Procedure, shortened: (§1)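 Sequencing on an Illumina NextSeq500 followed washing, crosslinking with 0.1% formaldehyde, proximity ligation (BsaI/T4 ligase, 1 h, 37 °C) and PCR amplification of pools that had been incubated for 30 min at room temperature with 200 nmole of a random double-stranded 16-mer DNA library in Tris/NaCl/DTT/glycerol buffer. Each pool held DNA-barcoded human transcription factors, expressed in yeast as GST fusions and captured on glutathione beads, plus a tag-only sample. Binding signal is a hexamer's read frequency for a factor divided by its frequency in the tag-only sample.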
# [2] = target: T2, ELK1 (Homo sapiens, UniProt P19419 1-428); details: protein: recombinant; tags: N-terminal GST; dsDNA, one strand shown
# T2 sequence: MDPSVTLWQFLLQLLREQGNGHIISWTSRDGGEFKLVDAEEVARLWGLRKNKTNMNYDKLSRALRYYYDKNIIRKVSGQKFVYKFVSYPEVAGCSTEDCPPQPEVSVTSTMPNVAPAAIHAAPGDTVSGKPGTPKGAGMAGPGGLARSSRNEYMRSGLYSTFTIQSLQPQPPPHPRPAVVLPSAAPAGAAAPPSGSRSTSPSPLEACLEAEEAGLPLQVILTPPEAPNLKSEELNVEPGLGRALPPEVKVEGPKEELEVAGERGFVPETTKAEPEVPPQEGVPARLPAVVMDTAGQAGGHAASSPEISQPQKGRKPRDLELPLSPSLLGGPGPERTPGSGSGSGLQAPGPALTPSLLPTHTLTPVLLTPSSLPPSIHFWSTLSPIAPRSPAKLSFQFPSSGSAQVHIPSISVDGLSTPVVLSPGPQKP
# Procedure, shortened: as §1
# [3] = target: T3, GABPA (Homo sapiens, UniProt Q06546 1-454); details: protein: recombinant; tags: N-terminal GST; dsDNA, one strand shown
# T3 sequence: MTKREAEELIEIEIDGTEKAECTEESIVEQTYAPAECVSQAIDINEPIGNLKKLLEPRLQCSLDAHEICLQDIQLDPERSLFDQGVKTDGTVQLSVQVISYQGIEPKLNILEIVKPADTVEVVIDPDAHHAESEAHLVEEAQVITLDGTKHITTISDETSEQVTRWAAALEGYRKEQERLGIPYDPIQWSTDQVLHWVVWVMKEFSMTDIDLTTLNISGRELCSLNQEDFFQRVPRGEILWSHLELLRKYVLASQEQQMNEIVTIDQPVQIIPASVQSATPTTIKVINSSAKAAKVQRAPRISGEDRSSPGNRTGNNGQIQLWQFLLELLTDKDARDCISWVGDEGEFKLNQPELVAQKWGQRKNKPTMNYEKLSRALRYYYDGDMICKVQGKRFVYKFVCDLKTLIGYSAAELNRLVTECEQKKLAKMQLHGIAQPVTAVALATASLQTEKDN
# Procedure, shortened: as §1
# [4] = target: T4, ERG (Homo sapiens, UniProt P11308 1-479); details: protein: recombinant; tags: N-terminal GST; dsDNA, one strand shown
# T4 sequence: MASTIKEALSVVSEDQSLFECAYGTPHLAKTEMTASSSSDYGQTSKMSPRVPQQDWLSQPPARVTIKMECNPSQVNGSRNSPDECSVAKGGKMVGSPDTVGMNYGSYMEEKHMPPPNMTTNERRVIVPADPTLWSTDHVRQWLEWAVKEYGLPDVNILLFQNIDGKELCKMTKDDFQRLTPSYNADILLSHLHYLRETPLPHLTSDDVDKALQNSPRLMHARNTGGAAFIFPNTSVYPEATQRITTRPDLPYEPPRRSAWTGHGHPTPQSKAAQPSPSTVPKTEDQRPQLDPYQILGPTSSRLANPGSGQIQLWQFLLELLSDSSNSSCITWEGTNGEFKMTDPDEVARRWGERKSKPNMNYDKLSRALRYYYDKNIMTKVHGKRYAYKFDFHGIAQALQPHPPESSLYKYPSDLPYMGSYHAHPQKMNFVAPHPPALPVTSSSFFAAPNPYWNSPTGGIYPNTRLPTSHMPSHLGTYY
# Procedure, shortened: as §1
# [5] = target: ELF1 (Homo sapiens, UniProt P32519 1-619); details: protein: recombinant; tags: N-terminal GST; dsDNA, one strand shown
# Procedure, shortened: as §1
# [6] = target: T5, EHF (Homo sapiens, UniProt Q9NZC4 1-300); details: protein: recombinant; tags: N-terminal GST; dsDNA, one strand shown
# T5 sequence: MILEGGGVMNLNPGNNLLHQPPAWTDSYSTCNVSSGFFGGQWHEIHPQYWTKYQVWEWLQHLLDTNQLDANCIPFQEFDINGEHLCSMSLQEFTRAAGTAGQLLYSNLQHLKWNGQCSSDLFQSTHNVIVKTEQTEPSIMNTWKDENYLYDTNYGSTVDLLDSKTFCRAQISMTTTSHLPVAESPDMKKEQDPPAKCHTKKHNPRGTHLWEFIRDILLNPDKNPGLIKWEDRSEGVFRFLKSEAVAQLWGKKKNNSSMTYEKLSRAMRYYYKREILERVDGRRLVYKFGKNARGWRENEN
# Procedure, shortened: as §1
# [7] = target: SPI1 (Homo sapiens, UniProt P17947 1-270); details: protein: recombinant; tags: N-terminal GST; dsDNA, one strand shown
# Procedure, shortened: as §1
# [8] = target: SPIB (Homo sapiens, UniProt Q01892 1-262); details: protein: recombinant; tags: N-terminal GST; dsDNA, one strand shown
# Procedure, shortened: as §1
# [9] = target: T6, ELK3 (Homo sapiens, UniProt P41970 1-407); details: protein: recombinant; tags: N-terminal GST; dsDNA, one strand shown
# T6 sequence: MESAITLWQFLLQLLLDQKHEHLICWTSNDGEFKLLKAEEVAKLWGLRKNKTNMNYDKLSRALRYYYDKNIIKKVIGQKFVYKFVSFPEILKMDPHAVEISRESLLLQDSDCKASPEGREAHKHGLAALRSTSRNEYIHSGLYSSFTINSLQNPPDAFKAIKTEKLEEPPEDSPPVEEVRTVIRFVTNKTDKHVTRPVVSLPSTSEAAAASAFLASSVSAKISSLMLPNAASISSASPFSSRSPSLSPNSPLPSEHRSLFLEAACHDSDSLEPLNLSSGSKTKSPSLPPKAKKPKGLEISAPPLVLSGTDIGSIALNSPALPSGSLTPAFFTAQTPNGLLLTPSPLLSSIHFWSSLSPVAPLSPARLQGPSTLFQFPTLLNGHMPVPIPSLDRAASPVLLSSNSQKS
# Procedure, shortened: as §1
# [10] = target: T7, FEV (Homo sapiens, UniProt Q99581 1-238); details: protein: recombinant; tags: N-terminal GST; dsDNA, one strand shown
# T7 sequence: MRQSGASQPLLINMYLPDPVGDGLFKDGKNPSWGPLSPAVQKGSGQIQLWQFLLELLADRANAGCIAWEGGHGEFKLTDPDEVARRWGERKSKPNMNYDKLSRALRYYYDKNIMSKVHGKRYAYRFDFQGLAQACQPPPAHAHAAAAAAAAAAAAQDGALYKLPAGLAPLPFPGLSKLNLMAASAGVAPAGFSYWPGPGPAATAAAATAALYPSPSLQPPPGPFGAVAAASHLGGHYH
# Procedure, shortened: as §1
# [11] = target: ETV5 (Homo sapiens, UniProt P41161 1-510); details: protein: recombinant; tags: N-terminal GST; dsDNA, one strand shown
# Procedure, shortened: as §1
# [12] = target: HSF1 (Homo sapiens, UniProt Q00613 1-529); details: protein: recombinant; tags: N-terminal GST; chain copies: 3; dsDNA, one strand shown
# Procedure, shortened: as §1
# [13] = target: T8, SPIC (Homo sapiens, UniProt Q8N5J4 1-248); details: protein: recombinant; tags: N-terminal GST; dsDNA, one strand shown
# T8 sequence: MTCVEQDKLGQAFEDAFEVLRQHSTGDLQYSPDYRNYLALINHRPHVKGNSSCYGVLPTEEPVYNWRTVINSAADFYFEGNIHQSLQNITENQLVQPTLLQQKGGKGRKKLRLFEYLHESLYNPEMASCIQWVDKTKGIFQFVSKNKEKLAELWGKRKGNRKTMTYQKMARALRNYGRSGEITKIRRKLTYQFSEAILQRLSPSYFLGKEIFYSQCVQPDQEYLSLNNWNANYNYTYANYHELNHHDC
# Procedure, shortened: as §1
# [14] = target: ELF4 (Homo sapiens, UniProt Q99607 1-663); details: protein: recombinant; tags: N-terminal GST; dsDNA, one strand shown
# Procedure, shortened: as §1
# [15] = target: T9, ELK4 (Homo sapiens, UniProt P28324-2 1-405); details: protein: recombinant; tags: N-terminal GST; dsDNA, one strand shown
# T9 sequence: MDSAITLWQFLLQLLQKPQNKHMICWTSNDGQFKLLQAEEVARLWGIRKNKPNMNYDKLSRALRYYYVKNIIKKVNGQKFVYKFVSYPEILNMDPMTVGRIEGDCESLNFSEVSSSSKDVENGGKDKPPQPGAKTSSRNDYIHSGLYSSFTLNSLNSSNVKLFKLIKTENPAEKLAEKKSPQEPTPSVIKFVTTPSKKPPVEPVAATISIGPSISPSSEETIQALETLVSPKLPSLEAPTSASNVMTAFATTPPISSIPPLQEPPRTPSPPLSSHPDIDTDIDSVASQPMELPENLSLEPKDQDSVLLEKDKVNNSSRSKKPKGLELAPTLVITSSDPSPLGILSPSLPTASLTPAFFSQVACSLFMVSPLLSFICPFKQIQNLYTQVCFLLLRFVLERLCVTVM
# Procedure, shortened: as §1
# [16] = target: T10, ETV2 (Homo sapiens, UniProt O00321 1-342); details: protein: recombinant; tags: N-terminal GST; dsDNA, one strand shown
# T10 sequence: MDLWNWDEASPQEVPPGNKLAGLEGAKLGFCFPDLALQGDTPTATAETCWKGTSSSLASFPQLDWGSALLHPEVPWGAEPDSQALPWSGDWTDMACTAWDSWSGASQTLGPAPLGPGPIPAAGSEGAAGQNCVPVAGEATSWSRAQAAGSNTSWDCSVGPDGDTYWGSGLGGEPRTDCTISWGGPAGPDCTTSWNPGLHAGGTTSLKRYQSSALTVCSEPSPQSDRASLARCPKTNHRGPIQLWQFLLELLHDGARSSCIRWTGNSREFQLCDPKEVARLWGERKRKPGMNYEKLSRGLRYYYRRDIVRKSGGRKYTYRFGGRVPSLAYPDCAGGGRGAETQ
# Procedure, shortened: as §1
# [17] = target: T11, ELF3 (Homo sapiens, UniProt P78545 1-371); details: protein: recombinant; tags: N-terminal GST; dsDNA, one strand shown
# T11 sequence: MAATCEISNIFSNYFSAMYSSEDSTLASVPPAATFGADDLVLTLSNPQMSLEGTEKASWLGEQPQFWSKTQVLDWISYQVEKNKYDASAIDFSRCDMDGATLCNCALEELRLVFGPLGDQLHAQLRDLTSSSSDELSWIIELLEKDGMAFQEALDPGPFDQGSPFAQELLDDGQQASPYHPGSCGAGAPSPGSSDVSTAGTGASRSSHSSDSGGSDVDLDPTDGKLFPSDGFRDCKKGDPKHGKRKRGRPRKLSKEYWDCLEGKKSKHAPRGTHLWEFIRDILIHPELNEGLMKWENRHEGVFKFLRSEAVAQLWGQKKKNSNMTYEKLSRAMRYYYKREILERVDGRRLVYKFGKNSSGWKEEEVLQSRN
# Procedure, shortened: as §1
# [18] = target: CRX (Homo sapiens, UniProt O43186 1-299); details: protein: recombinant; tags: N-terminal GST; dsDNA, one strand shown
# Procedure, shortened: as §1
# [19] = target: ETV1 (Homo sapiens, UniProt P50549 1-477); details: protein: recombinant; tags: N-terminal GST; dsDNA, one strand shown
# Procedure, shortened: as §1
# SPIB, sequence (Q01892 whole entry): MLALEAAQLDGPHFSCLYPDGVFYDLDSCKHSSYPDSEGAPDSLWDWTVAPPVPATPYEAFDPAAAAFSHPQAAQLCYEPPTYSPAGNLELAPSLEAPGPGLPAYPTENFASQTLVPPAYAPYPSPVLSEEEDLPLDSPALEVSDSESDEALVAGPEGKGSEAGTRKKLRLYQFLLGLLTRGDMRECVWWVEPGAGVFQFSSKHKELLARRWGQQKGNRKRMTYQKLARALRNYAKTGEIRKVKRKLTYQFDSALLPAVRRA
# HSF1, sequence (Q00613 whole entry): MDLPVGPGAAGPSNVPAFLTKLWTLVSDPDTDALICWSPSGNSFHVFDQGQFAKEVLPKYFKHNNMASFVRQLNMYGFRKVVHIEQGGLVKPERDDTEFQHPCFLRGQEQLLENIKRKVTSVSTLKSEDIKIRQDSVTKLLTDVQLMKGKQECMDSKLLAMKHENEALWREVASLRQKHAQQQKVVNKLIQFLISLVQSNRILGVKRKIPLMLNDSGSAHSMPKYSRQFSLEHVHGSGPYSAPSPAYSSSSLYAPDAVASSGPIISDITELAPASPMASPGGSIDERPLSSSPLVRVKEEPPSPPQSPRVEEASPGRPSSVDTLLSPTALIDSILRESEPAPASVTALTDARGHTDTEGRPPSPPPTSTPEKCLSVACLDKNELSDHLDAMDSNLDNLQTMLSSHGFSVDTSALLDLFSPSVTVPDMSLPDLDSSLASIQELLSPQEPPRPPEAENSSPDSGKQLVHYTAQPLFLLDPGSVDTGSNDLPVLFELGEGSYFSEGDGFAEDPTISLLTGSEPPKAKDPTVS
# CRX, sequence (O43186 whole entry): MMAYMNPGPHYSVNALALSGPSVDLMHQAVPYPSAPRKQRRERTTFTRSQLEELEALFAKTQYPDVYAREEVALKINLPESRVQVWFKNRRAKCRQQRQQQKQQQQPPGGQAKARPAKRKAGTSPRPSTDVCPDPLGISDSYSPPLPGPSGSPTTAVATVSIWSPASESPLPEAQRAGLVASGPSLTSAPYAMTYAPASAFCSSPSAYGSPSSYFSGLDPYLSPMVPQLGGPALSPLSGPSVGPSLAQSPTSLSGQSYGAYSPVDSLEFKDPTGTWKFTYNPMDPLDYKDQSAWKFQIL
# ELF4, sequence (Q99607 whole entry): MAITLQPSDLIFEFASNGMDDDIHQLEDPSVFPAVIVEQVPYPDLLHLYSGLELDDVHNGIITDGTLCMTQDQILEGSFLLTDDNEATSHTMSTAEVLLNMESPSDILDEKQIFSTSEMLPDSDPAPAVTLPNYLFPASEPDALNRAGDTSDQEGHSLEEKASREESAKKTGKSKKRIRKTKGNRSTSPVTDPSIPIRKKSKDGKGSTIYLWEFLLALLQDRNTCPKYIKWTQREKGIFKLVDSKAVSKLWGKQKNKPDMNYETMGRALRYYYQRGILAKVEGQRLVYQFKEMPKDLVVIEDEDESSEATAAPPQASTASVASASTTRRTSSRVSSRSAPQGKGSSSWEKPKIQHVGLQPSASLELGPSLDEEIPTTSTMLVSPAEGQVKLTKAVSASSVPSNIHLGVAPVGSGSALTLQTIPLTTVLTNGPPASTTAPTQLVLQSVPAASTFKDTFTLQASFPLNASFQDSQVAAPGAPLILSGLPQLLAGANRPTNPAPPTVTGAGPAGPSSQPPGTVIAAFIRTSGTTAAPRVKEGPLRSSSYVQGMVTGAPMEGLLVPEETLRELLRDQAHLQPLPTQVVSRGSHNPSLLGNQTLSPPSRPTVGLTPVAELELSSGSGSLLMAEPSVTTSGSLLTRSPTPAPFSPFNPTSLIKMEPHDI
# ETV1, sequence (P50549 whole entry): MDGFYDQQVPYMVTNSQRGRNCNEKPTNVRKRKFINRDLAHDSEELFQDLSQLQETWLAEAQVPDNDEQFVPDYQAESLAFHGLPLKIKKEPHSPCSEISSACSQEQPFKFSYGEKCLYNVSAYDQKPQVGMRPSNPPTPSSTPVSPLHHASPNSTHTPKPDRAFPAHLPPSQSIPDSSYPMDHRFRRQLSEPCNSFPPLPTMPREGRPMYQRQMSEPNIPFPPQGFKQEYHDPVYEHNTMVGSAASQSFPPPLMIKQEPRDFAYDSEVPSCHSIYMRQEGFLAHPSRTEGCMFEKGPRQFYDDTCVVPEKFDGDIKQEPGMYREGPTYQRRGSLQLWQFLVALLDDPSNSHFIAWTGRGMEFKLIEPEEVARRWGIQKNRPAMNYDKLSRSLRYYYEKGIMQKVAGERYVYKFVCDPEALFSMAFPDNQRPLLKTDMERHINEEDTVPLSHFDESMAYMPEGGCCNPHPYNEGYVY
# ETV5, sequence (P41161 whole entry): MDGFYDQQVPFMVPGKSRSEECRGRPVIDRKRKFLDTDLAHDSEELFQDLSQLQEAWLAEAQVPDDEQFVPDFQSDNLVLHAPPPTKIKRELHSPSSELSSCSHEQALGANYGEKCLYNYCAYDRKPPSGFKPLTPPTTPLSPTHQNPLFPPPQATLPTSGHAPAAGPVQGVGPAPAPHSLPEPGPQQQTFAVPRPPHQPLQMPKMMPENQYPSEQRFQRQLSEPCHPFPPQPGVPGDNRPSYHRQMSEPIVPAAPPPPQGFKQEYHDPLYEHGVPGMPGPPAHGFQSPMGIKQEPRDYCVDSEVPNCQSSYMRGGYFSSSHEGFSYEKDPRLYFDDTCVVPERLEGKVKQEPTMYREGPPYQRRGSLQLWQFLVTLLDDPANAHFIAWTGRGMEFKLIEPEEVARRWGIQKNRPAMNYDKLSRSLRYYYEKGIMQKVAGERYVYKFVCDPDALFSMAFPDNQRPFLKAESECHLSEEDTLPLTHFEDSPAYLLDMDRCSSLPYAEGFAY
# ELF1, sequence (P32519 whole entry): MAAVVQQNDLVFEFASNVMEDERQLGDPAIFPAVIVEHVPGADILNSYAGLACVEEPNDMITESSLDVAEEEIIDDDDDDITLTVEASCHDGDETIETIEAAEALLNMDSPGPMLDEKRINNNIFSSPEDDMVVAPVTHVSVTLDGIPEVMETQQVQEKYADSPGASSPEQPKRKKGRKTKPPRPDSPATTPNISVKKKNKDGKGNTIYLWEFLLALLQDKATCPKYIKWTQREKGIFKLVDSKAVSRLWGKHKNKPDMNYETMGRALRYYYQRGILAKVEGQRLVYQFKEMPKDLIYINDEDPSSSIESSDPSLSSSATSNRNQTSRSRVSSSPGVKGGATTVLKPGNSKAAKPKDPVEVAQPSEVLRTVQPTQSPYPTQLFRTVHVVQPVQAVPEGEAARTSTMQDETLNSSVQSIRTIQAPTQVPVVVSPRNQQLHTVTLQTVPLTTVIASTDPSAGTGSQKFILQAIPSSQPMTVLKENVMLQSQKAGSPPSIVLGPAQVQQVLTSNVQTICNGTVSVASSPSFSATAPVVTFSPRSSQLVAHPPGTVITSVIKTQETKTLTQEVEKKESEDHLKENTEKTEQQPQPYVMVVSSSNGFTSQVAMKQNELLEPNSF
sequence,measurement,setting,value
ACTATG,binding signal,[1],"1.23 fold enrichment (6-mer frequency, TF over GST control)"
same,binding signal,[2],"1.28 fold enrichment (6-mer frequency, TF over GST control)"
same,binding signal,[3],"1.37 fold enrichment (6-mer frequency, TF over GST control)"
same,binding signal,[4],"1.19 fold enrichment (6-mer frequency, TF over GST control)"
same,binding signal,[5],"1.21 fold enrichment (6-mer frequency, TF over GST control)"
same,binding signal,[6],"1.25 fold enrichment (6-mer frequency, TF over GST control)"
same,binding signal,[7],"1.14 fold enrichment (6-mer frequency, TF over GST control)"
same,binding signal,[8],"1.31 fold enrichment (6-mer frequency, TF over GST control)"
same,binding signal,[9],"1.2 fold enrichment (6-mer frequency, TF over GST control)"
same,binding signal,[10],"1.21 fold enrichment (6-mer frequency, TF over GST control)"
same,binding signal,[11],"1.19 fold enrichment (6-mer frequency, TF over GST control)"
same,binding signal,[12],"1.09 fold enrichment (6-mer frequency, TF over GST control)"
same,binding signal,[13],"1.37 fold enrichment (6-mer frequency, TF over GST control)"
same,binding signal,[14],"1.26 fold enrichment (6-mer frequency, TF over GST control)"
same,binding signal,[15],"1.08 fold enrichment (6-mer frequency, TF over GST control)"
same,binding signal,[16],"1.24 fold enrichment (6-mer frequency, TF over GST control)"
same,binding signal,[17],"1.09 fold enrichment (6-mer frequency, TF over GST control)"
same,binding signal,[18],"1.02 fold enrichment (6-mer frequency, TF over GST control)"
same,binding signal,[19],"1.24 fold enrichment (6-mer frequency, TF over GST control)"
